The source made the active and inactive calls.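 How the source made its calls, unless noted: active means NADPH fluorescence slope more negative than the mean of all samples by about 3 SD, 99.7% confidence; inactive means the rest.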
What was measured:
[1] = inhibitors of TNFa-induced NFkB p65 translocation, primary screen, imaging, HUVEC, MLSMR starter and 10KST1 sets (AID 438;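 active means inhibition above 20% together with a positive visual image hit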;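 further: compound added about 3h40 before a 20 min TNFalpha stimulation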;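 on inhibition: signal is the nuclear over cytoplasmic p65 intensity ratio per well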); conditions: HUVEC TNFa-induced p65 nuclear translocation; cell count: measured here: nuclei count (cytotoxicity indicator), at 2.08 µM; inhibition: at 2 µM, stronger effect = higher value, 0% TNFa-plus-vehicle, 100% no-TNFa wells
[2] = endothelial E-selectin expression blockers – imaging, HUVEC, immunofluorescence, MLSMR starter and 10KST1 sets, primary screen (AID 487;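 active means visually confirmed hit in the image check and inhibition above 20%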;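 on inhibition: signal is fraction of cell area covered by stained E-selectin grains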;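 on nuclei count: 100% = median nuclei count of all wells on the same plate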); conditions: HUVEC TNFalpha-induced E-selectin immunofluorescence imaging, at 2 µM; inhibition: stronger effect = higher value; nuclei count: measured here: cell number, toxicity
[3] = Primary imaging screen for DUSP6 inhibitors that restore phospho-Erk in transfected HeLa cells, chemical complementation (AID 609;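 active means compounds giving at least 50% inhibition in the cell-based MKP-3 phosphatase rescue imaging test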;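 on inhibition: phospho-Erk level distribution per well compared with pooled transfected vehicle control wells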); conditions: HeLa MKP-3 transfected, phospho-Erk imaging KS statistic, at 10 µM, cells stimulated with TPA for 15 min
[4] = biological target: Dual specificity protein phosphatase 6 (Homo sapiens) (UniProt Q16828); assay: as above; conditions: HeLa MKP-3 transfected, phospho-Erk imaging KS statistic; at 10 µM; stronger effect = higher value; cells stimulated with TPA for 15 min
[5] = biological target: Voltage-gated potassium channel subunit beta-2 (Rattus norvegicus) (UniProt P62483); assay: inhibitors of rat Kvbeta2 reductase activity – biochemical, NADPH fluorescence, primary screen (AID 622;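 active means fluorescence slope higher than the sample average by over 3 SD, cut at about -0.22 in these data, passing the limit was not always enough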;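 further: slope of raw intensity against log time taken from 70 to 1610 s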); conditions: recombinant KvBeta, 4-cyanobenzaldehyde reduction, at 10 µM, stronger effect = higher value
[6] = biological target: Voltage-gated potassium channel subunit beta-2 (Rattus norvegicus) (UniProt P62483); assay: enhancers of rat Kvbeta2 NADPH turnover – biochemical, NADPH fluorescence, primary screen (AID 623); conditions: Recombinant KvBeta, NADPH fluorescence decrease slope, 10 min; at 10 µM; stronger effect = lower value;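 further: fluorescence intensity change per second fitted from 20 to 320 s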
[7] = biological target: Alpha-2C adrenergic receptor (Homo sapiens) (UniProt P18825); assay: compounds altering alpha2C-coupled GIRK flux – cell-based, HEK293 alpha2C/GIRK1/2, thallium flux, primary screen (AID 624;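 active means fluorescence slope after compound addition differing from the mean of all screened samples at 99.7% confidence, in either direction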;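 further: slope of fluorescence ratio to pre-addition baseline per second over 15 to 24 s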); conditions: thallium flux BTC fluorescence, at 10 µM, actives lie on both sides
[8] = loss of swimming-algae plug formation – whole organism, Chlamydomonas reinhardtii, WT vs cilia-less mutant, absorbance, 96-well, primary screen (AID 463189;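 active means inhibition at or above 50% relative to wild type and mutant plate controls; inactive means inhibition below 50%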;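 further: 0% = wild type cc124 cells in DMSO and 100% = ciliumless bld1 mutant cells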); conditions: Chlamydomonas reinhardtii gravitaxis, OD600 absorbance, 2 days; at 10 µM; stronger effect = higher value
[9] = measured here: cell density z-score
[10] = measured here: nuclear c-Myc green intensity z-score
[11] = measured here: nuclear pErk red intensity z-score, stronger effect = higher value

Voltage-gated potassium channel subunit beta-2 (Rattus norvegicus), sequence (P62483 whole entry, looked up): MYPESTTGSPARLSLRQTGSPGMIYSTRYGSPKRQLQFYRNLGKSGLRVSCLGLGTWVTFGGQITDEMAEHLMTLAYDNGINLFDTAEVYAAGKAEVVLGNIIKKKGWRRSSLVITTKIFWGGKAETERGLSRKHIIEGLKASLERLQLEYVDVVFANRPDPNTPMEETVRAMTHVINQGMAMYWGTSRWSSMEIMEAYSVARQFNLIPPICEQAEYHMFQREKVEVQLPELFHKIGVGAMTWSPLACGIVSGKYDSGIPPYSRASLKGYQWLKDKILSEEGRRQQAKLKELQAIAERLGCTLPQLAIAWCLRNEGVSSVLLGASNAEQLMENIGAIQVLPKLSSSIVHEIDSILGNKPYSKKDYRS
Alpha-2C adrenergic receptor (Homo sapiens), sequence (P18825 whole entry, looked up): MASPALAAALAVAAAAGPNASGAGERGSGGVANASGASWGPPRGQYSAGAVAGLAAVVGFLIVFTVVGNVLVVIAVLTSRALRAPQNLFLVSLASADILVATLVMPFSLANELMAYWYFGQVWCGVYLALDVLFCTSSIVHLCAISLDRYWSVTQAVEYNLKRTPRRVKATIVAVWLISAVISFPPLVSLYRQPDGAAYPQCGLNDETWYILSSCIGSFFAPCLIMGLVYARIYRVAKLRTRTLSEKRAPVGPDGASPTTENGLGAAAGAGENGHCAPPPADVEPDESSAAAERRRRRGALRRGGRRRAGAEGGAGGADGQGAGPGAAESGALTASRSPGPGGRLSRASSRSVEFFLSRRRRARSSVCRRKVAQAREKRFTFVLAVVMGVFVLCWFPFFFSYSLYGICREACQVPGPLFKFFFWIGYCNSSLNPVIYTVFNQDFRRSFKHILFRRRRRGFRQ
Dual specificity protein phosphatase 6 (Homo sapiens), sequence (Q16828 whole entry, looked up): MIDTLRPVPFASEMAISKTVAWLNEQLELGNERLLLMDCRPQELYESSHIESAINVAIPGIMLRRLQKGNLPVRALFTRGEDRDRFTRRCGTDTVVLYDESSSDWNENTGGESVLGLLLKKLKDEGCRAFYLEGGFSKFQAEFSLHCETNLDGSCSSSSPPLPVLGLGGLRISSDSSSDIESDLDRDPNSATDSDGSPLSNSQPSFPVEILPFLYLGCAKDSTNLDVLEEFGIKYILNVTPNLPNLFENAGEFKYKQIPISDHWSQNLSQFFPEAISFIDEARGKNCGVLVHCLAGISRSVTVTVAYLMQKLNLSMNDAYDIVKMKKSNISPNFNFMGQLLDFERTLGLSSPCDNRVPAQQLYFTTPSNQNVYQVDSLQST

Compound | cell count [1] | inhibition [1] | inhibition [2] | nuclei count [2] | z-score [3, 9] | z-score [3, 10] | z-score [3, 11] | inhibition [4] | fluorescence slope [5] | NADPH fluorescence slope [6] | slope [7] | inhibition [8]
COc1ccccc1N(Cc1cc2cccc(C)c2[nH]c1=O)C(=O)C(C)C | 355 | -9.7% (inactive) | -118% (inactive) | 171% | 1.34 | -1.06 | -1.74 | 43.8% (inactive) | -0.449 (inactive) | -0.000154 (inactive) | 0.00657 (inactive) | 28.4% (inactive)
Cc1cccc(C)c1N1C(=O)C2ON(c3ccccc3)C(c3ccncc3)C2C1=O (stereo unspecified) | 382 | -1.4% (inactive) | -151% (inactive) | 141% | 1.05 | 0.0518 | -0.286 | -1.75% (inactive) | -0.442 (inactive) | -0.000159 (inactive) | 0.00363 (inactive) | -6.35% (inactive)
CC12CCC(C(=O)N(CCC#N)CCC#N)(CC1=O)C2(C)C (stereo unspecified) | 311 | 21.3% (inactive) | -9% (inactive) | 92.1% | -0.914 | 1.07 | 1.43 | -12.3% (inactive) | -0.505 (inactive) | -9.3e-05 (inactive) | 0.00706 (inactive) | 20.6% (inactive)
N#Cc1nc(-c2ccccc2Cl)oc1N1CCCCC1 | 419 | 6.4% (inactive) | -134% (inactive) | 150% | 1.98 | -2.24 | -0.968 | 20.2% (inactive) | -0.535 (inactive) | -6.6e-05 (inactive) | 0.00507 (inactive) | 35.9% (inactive)
COC(=O)C1=C(C)N=C2SC(C)C(=O)N2C1c1cccs1 (stereo unspecified) | 366 | 3.7% (inactive) | -39.6% (inactive) | 142% | 1.89 | -0.39 | -0.931 | 22.8% (inactive) | -0.426 (inactive) | -0.000101 (inactive) | 0.00597 (inactive) | 14.7% (inactive)
COc1ccc(N/C=C(\C#N)c2nc3ccccc3n2C)c(OC)c1 | 367 | -0.5% (inactive) | -18% (inactive) | 138% | -0.0541 | -0.725 | 2.53 | 1.75% (inactive) | -0.426 (inactive) | -0.000158 (inactive) | 0.00463 (inactive) | 1.37% (inactive)
Cc1ccc2cc(CN(C(=O)c3ccco3)c3ccccc3C)c(=O)[nH]c2c1 | 334 | 8.3% (inactive) | -73.2% (inactive) | 116% | 1.77 | -1.81 | -0.15 | 17.5% (inactive) | -0.477 (inactive) | 1.8e-05 (inactive) | 0.00844 (inactive) | 32.2% (inactive)
Oc1ccc(Br)cc1-c1cc(-c2ccccc2F)[nH]n1 | 293 | 13% (inactive) | -88.6% (inactive) | 116% | -1.09 | 2.76 | -1.37 | -5.26% (inactive) | -0.479 (inactive) | -9.7e-05 (inactive) | 0.00987 (inactive) | -2.23% (inactive)
COc1cccc(C2C(C(=O)c3cccs3)=C(O)C(=O)N2c2cc(C)on2)c1 (stereo unspecified) | 316 | -1.9% (inactive) | -91.3% (inactive) | 148% | -0.295 | -1.2 | 1.95 | -7.01% (inactive) | -0.427 (inactive) | -0.000129 (inactive) | 0.00539 (inactive) | -2.3% (inactive)
CC1CCCCN1C(=O)C12CCC(C)(/C(=N/O)C1)C2(C)C (stereo unspecified) | 333 | -6.9% (inactive) | -75.4% (inactive) | 141% | -1.18 | 2.22 | 1.3 | 5.26% (inactive) | -0.407 (inactive) | -0.000148 (inactive) | 0.00568 (inactive) | -7.07% (inactive)
Oc1ccccc1-c1nc(NCCN2CCOCC2)c2ccccc2n1 | 268 | -6.5% (inactive) | 14.7% (inactive) | 96.7% | 0.138 | 3.56 | -0.549 | 1.6e-07% (inactive) | -0.423 (inactive) | -3.4e-05 (inactive) | 0.00504 (inactive) | 62.5% (active)
CCCSc1nc(C)c(CC(=O)O)c(=O)[nH]1 | 381 | -7.9% (inactive) | -71.2% (inactive) | 190% | -2.53 | 0.0307 | -0.67 | 1.75% (inactive) | -0.45 (inactive) | -0.00012 (inactive) | 0.00515 (inactive) | 21.4% (inactive)
COc1cccc(-c2nc(NCCN3CCOCC3)c3ccccc3n2)c1O | 355 | -7.9% (inactive) | 21.8% (inactive) | 164% | -0.211 | -0.437 | -0.66 | 21% (inactive) | -0.395 (inactive) | -0.00024 (inactive) | 0.00346 (inactive) | 95% (active)
CC1(C)CC(=O)C2=C(C1)Oc1nc3ccccc3cc1C2C(C#N)C#N (stereo unspecified) | 373 | -3.7% (inactive) | -108% (inactive) | 134% | -0.147 | -0.642 | -1.04 | -12.3% (inactive) | -0.414 (inactive) | -0.000128 (inactive) | 0.00783 (inactive) | 26.7% (inactive)
COC(=O)C1=C(C)N=C2SC(C)C(=O)N2C1/C=C/c1ccccc1OC (stereo unspecified) | 366 | 3.2% (inactive) | -74.7% (inactive) | 143% | -1.74 | 0.498 | 0.497 | -1.75% (inactive) | -0.423 (inactive) | -0.00012 (inactive) | 0.00673 (inactive) | -14.7% (inactive)
O=C(NCCCn1ccnc1)C(Cc1ccccc1)N1C(=O)c2ccccc2C1=O (stereo unspecified) | 340 | -6.9% (inactive) | -73.9% (inactive) | 125% | 0.63 | -0.478 | -0.334 | 1.6e-07% (inactive) | -0.46 (inactive) | -0.000126 (inactive) | 0.00809 (inactive) | 3.02% (inactive)
CCCOC(=O)C1[C@H]2C(=O)N(Cc3ccco3)C[C@]23C=C[C@H]1O3 (stereo partly specified) | 337 | -2.3% (inactive) | -90.3% (inactive) | 155% | -0.841 | 0.28 | -0.596 | -7.01% (inactive) | -0.424 (inactive) | -0.000134 (inactive) | 0.00455 (inactive) | 1.77% (inactive)
CC12CCC(C(=O)NCCCN3CCOCC3)(OC1=O)C2(C)C (stereo unspecified) | 297 | 5.1% (inactive) | 12.1% (inactive) | 126% | 0.486 | 0.456 | 1.46 | 8.76% (inactive) | -0.425 (inactive) | -0.000122 (inactive) | 0.0052 (inactive) | -10.2% (inactive)
C=CCNc1nc(-c2cccc(OC)c2O)nc2ccccc12 | 347 | 5.6% (inactive) | -92.9% (inactive) | 101% | -0.736 | 0.355 | 1.19 | 7.01% (inactive) | -0.415 (inactive) | -0.000104 (inactive) | 0.00503 (inactive) | 1.52% (inactive)
CC(C)c1nc2n[nH]c(N)c2c2c1CCC2 | 359 | -3.7% (inactive) | -74.3% (inactive) | 148% | 0.678 | -1.06 | 0.961 | 5.26% (inactive) | -0.409 (inactive) | -0.000125 (inactive) | 0.007 (inactive) | 2.52% (inactive)
CCN(CC)CCCN1C(=O)C(=O)/C(=C(/O)c2ccc(Cl)cc2)C1c1ccccn1 (stereo unspecified) | 355 | 3.2% (inactive) | -70.8% (inactive) | 81.9% | -2.05 | -1.03 | 0.528 | -15.8% (inactive) | -0.442 (inactive) | -0.000153 (inactive) | 0.00491 (inactive) | 24.6% (inactive)
CCOC(=O)N1CCN(/C=C(\C#N)c2nc3ccccc3s2)CC1 | 357 | -3.2% (inactive) | -5.3% (inactive) | 136% | 1.93 | 0.746 | -0.877 | 7.01% (inactive) | -0.404 (inactive) | -0.000116 (inactive) | 0.0139 (inactive) | -8.84% (inactive)
COc1ccc(NCc2cc3ccccc3[nH]c2=O)cc1 | 254 | -8.8% (inactive) | -69.8% (inactive) | 90% | -0.199 | -0.583 | 0.127 | -12.3% (inactive) | -0.408 (inactive) | -3.2e-05 (inactive) | 0.00788 (inactive) | 7.35% (inactive)
COc1ccc(C2C=C(c3ccc(Cl)cc3)Nc3nc(NC(C)=O)nn32)cc1 (stereo unspecified) | 325 | 1.9% (inactive) | -27.6% (inactive) | 159% | -0.557 | 0.239 | 0.747 | -8.76% (inactive) | -0.144 (inactive) | 4.9e-05 (inactive) | 0.00461 (inactive) | 7.51% (inactive)
COCCN(CCOC)C(=O)C12CCC(C)(C(=O)C1)C2(C)C (stereo unspecified) | 237 | -4.2% (inactive) | 17.3% (inactive) | 124% | 0.486 | 2.03 | 1.23 | 10.5% (inactive) | -0.458 (inactive) | -5.9e-05 (inactive) | 0.00572 (inactive) | -24.6% (inactive)
c1ccc(-c2nc(NCC3CCCO3)c3ccccc3n2)nc1 (stereo unspecified) | 365 | 0% (inactive) | -106% (inactive) | 173% | 1.77 | -0.891 | -0.309 | -1.75% (inactive) | -0.436 (inactive) | -0.000131 (inactive) | 0.00509 (inactive) | 24.6% (inactive)
O=C(O)CCCCCN1C(=O)CCC1=O | 376 | -5.6% (inactive) | -216% (inactive) | 154% | -0.0667 | -0.815 | 0.641 | 5.26% (inactive) | -0.456 (inactive) | -0.000125 (inactive) | 0.0074 (inactive) | 7.42% (inactive)
CCN(CC)CCn1c(O)c(N=O)c2ccccc21 | 314 | -11.6% (inactive) | -9% (inactive) | 111% | -0.589 | -0.252 | 0.221 | 21% (inactive) | -0.482 (inactive) | -3.1e-05 (inactive) | 0.00988 (inactive) | 0.498% (inactive)

Reference: PubChem BioAssay
